Source: PubChem BioAssay (National Center for Advancing Translational Sciences (NCATS))
IL1B secr inh: inhibitors of inflammasome signaling (IL-1 beta secretion). activity change, % at 57.5 µM. AID 743279. THP-1 LPS/ATP IL-1B secretion, AlphaLISA, 16 h; hits give low values. 360,000 tested, 4.7% active; in the data active = activity change below about -50%; inconclusive = mostly about -30% to -49%; note: % is set by controls: 0 for no effect and ±100 for the full control effect
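Secreted IL-1B measured by AlphaLISA bead assay after 16 h compound exposure of THP-1 cells; compounds (final up to 57.5 uM) added 1 h before LPS (250 ng/mL) and ATP (1.25 mM) stimulation; lower signal means less secretion.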
USP2a inh: USP2a (human) protease inhibition; O75604; USP2 core, Ub-CHOP2 coupled fluorogenic reporter, 485/531; Potency, µM (titrated, usually from 38.3 µM), inactives show top-dose activity change, negative = inhibition, usual class: inhibitors; 330,000 tested, 0.01% active;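 note: potency is the fitted concentration of half-maximal effect; plate controls were DMSO wells for no effect and full inhibition by NEM control for full effect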
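USP2 core (10nM final) preincubated 30min RT with compound in 20mM Tris-HCl pH 8.0, 2mM CaCl2, 2mM beta-mercaptoethanol, 0.05% CHAPS; 25nM Ub-CHOP2 plus 25nM reporter substrate added, fluorescence (Ex485/Em531) read after 60min.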
ATXN2 expr inh: reduces ATXN2 reporter expression in HEK-293 cells; HEK-293 ATXN2-luciferase reporter, luminescence, 24 h; Potency, µM (titrated, usually from 57 µM), for inactives: top-dose activity change, negative = inhibition, hits mostly inhibitors; 360,000 tested, 0.72% active; note: potency is the fitted concentration of half-maximal effect; % is set by controls: 0 for no effect and ±100 for the full control effect; nearly all actives have a fitted effect of over 55% in size
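qHTS (up to 57 uM final) was run with 24 h compound exposure of reporter cells at 37 °C. Each well was multiplexed: SteadyGlo luminescence measured ATXN2-luciferase expression after a fluorogenic Gly-Phe-AFC viability readout (25 uM final).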
USP1 inh: inhibitors of human USP1/UAF1 deubiquitinase; Potency, µM (series often up to 57.1 µM), for inactives: at the top dose activity change, negative = inhibition, actives largely listed as inhibitors; 390,000 tested, 0.23% active; O94782; recombinant USP1/UAF1, Ub-Rhodamine cleavage fluorescence; note: potency is the fitted concentration of half-maximal effect; % is set by controls: 0 for no effect and ±100 for the full control effect; nearly all actives have a fitted effect of over 60% in size
Target sequence (O94782 whole entry, looked up): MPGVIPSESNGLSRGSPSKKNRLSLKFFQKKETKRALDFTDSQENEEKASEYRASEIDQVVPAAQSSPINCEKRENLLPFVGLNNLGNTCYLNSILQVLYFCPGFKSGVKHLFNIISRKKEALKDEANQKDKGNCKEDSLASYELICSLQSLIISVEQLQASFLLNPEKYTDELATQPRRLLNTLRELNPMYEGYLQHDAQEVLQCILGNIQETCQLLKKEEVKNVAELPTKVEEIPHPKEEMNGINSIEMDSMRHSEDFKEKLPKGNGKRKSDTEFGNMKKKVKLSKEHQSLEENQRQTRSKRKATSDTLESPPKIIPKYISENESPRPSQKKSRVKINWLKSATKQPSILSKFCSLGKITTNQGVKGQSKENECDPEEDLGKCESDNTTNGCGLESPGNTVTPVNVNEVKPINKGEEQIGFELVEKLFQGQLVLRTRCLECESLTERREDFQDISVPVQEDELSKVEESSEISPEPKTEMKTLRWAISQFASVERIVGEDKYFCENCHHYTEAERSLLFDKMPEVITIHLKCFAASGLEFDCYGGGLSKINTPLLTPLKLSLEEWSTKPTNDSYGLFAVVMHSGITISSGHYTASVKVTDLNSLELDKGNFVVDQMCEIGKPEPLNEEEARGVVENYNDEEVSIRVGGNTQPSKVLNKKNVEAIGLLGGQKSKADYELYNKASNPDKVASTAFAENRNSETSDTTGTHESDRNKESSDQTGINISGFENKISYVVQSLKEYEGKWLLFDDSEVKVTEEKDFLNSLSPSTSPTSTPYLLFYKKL
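USP1/UAF1 complex at 1 nM was preincubated with compound for 15 min at room temperature, then Ub-Rho substrate (150nM final) was added. Fluorescence (480/540 nm) was read kinetically, 6 reads every 60 seconds.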
ATXN viability: viability counter-screen for ATXN expression inhibitors; S2 cells (HEK-293 line with an ATXN2-luciferase reporter) viability, CellTiter-Fluor protease fluorescence, 24 h; Potency, µM (top dose mostly 56.7 µM), usual class: cytotoxic; 400,000 tested, 0.49% active; note: potency is the fitted concentration of half-maximal effect; nearly all actives have a fitted effect of over 40% in size
* marks the source's active call; other numbers are inactive results; ! = a repeat was not active. In the library only some 4.8% were active in any assay of this set; here they are far more common. Unless noted, calls come from the whole dose curve; as a rule, active = well fitted curve in the direction sought with a large enough effect; inconclusive = small, poorly fitted or top-dose-only effect, or another doubt; inactive = no such curve, though single readings can be large; an effect the other way counts as inactive or inconclusive.

What do the screens show for `O=[N+]([O-])c1ccc(Oc2ccc(OCc3ccccc3)cc2)nc1`?
IL1B secr inh: -80*; USP2a inh: -8%; ATXN2 expr inh: 2%; USP1 inh: -33%; ATXN viability: inactive

Results for Cc1cccc(N2C(=O)C(Oc3ccc(Cl)cc3Cl)C2C=O)c1C (stereo not given) ?
IL1B secr inh: -89*; USP2a inh: -2%; ATXN2 expr inh: inconclusive; USP1 inh: -20%; ATXN viability: inconclusive

How did COc1cc(Nc2c3ccccc3nc3ccccc23)cc(OC)c1OC do in these assays?
IL1B secr inh: -95*; USP2a inh: -2%; ATXN2 expr inh: inconclusive; USP1 inh: -19%; ATXN viability: 18µM*

How did COc1ccc(C(C(=O)NC(C)(C)C)N(CCO)C(=O)CCC(=O)Nc2cc(C)on2)cc1 (stereo not given) do in these assays?
IL1B secr inh: 28; USP2a inh: -1%; ATXN2 expr inh: 12%; USP1 inh: -3%; ATXN viability: inactive

Results for Cc1ccc(-n2nc(C(=O)N3CCC(C)CC3)c(=O)n(C)c2=O)cc1 ?
ATXN2 expr inh: 10%; USP1 inh: -1%; ATXN viability: inactive

What do the screens show for `Cc1nn(C)c2c1c(C(F)(F)F)cc(=O)n2Cc1ccc(Br)cc1F`?
ATXN2 expr inh: -2%; USP1 inh: -32%; ATXN viability: inactive

Results for COc1ccc(CCNc2nc(-c3ccncc3)cs2)cc1OC ?
IL1B secr inh: -21; USP2a inh: -3%; ATXN2 expr inh: -31%; USP1 inh: -8%; ATXN viability: inactive

How did COc1ccc(OCC(=O)NC2CCCc3ccccc32)cc1 (stereo not given) do in these assays?
IL1B secr inh: -87*; USP2a inh: 1%; ATXN2 expr inh: -28%; USP1 inh: -17%; ATXN viability: inactive

What do the screens show for `COc1ccc(C)cc1NC(=O)Nc1cccc(C)c1`?
IL1B secr inh: 0; USP2a inh: 0%; ATXN2 expr inh: 7%; USP1 inh: -9%; ATXN viability: inactive

How did COC(=O)c1cc(CNC(=O)c2cnsn2)cc(NC(=O)c2ccccc2OC)c1 do in these assays?
ATXN viability: inactive

Results for O=C(c1cc2c(ccc3ccccc32)oc1=O)N1CCCC1 ?
IL1B secr inh: -52*; USP2a inh: 0%; ATXN2 expr inh: -5%; USP1 inh: -1%; ATXN viability: inactive

What do the screens show for `COc1cccc(-c2ccc3c(N)c(C(=O)Nc4ccccc4C)sc3n2)c1`?
ATXN2 expr inh: inconclusive; USP1 inh: -35%

What do the screens show for `CC(C)CN1CCC1(C)C(=O)Nc1cc(-c2ccccc2)nn1C` (stereo not given)?
IL1B secr inh: -8; ATXN2 expr inh: 0%; ATXN viability: inactive

How did C=C(C)C1CC=C(C)/C(=N\NC(=S)Nc2ccc(C)cc2)C1 (stereo not given) do in these assays?
IL1B secr inh: -5; USP2a inh: 0%; ATXN2 expr inh: 49%; USP1 inh: -8%; ATXN viability: inactive

Results for CCc1ccc(CN(C)C(=O)c2cc(=O)c3ccccc3o2)cc1 ?
IL1B secr inh: 2; USP2a inh: -2%; ATXN2 expr inh: -5%; USP1 inh: -9%; ATXN viability: inactive

What do the screens show for `C/C(=C\C(=O)OCC(=O)NCc1ccccc1)C(=O)OCC(=O)NCc1ccccc1`?
IL1B secr inh: -2; USP2a inh: 3%; ATXN2 expr inh: -2%; USP1 inh: -23%; ATXN viability: inactive

Results for COc1ccc(/C=N/n2c(-c3ccc(C)cc3)n[nH]c2=S)cc1OC ?
IL1B secr inh: -51*; USP2a inh: 2%; USP1 inh: -8%; ATXN viability: inactive

What do the screens show for `CCOc1cccc(/C=N/Nc2nc(N3CCCC3)nc(N3CCCC3)n2)c1O`?
IL1B secr inh: -108*; USP2a inh: -8%; USP1 inh: -27%; ATXN viability: inactive

How did Cc1oc2c(c(=O)c1C)C(=O)CC(c1ccccc1)C2 (stereo not given) do in these assays?
IL1B secr inh: -12; USP2a inh: -4%; ATXN2 expr inh: -6%; USP1 inh: 0%; ATXN viability: inactive

What do the screens show for `Cc1ccc(Cl)cc1-n1ncc2c(N3CCN(Cc4ccccc4)CC3)ncnc21`?
ATXN2 expr inh: 16µM*; USP1 inh: -16%; ATXN viability: 18µM*

Results for Cc1ccc(NC(=O)c2ccc(OCc3c(C)noc3C)cc2)cc1C ?
IL1B secr inh: -88*; USP2a inh: 1%; ATXN2 expr inh: -29%; USP1 inh: -10%; ATXN viability: inactive

What do the screens show for `COc1cc(NC(=O)C2CCN(c3cnc4ccccc4n3)CC2)cc(OC)c1OC`?
ATXN2 expr inh: -25%; USP1 inh: -15%; ATXN viability: inactive

How did Cc1nc(NCc2cnn(C)c2)sc1-c1ccn(-c2cccc(F)c2)n1 do in these assays?
ATXN viability: inactive

How did Cc1ccccc1N1CCN(C(=O)c2cc(C3CC3)nn2-c2ccccc2)CC1 do in these assays?
IL1B secr inh: 2; USP2a inh: 3%; USP1 inh: -10%; ATXN viability: inactive

What do the screens show for `c1ccc(CN2CCC(Nc3nc(-c4cccs4)nc4ccccc34)CC2)cc1`?
IL1B secr inh: -64*; USP2a inh: -13%; USP1 inh: -23%

Results for Cc1ccc(CNC(=O)CNC(=O)c2ccc(Br)o2)cc1 ?
IL1B secr inh: 75; USP2a inh: 3%; ATXN2 expr inh: 7%; USP1 inh: -17%; ATXN viability: inactive

Results for CC(C)(C)c1sc(N)nc1-c1ccccc1 ?
IL1B secr inh: -102*; ATXN2 expr inh: 2%; USP1 inh: 2%; ATXN viability: inactive

What do the screens show for `COc1ccccc1OCC(=O)/C=C1/N(C)c2ccccc2C1(C)C`?
IL1B secr inh: -9; USP2a inh: 4%; ATXN2 expr inh: -19%; USP1 inh: -20%; ATXN viability: inactive

How did CCCN(CCC)CC(O)CN1C(=O)N(CN2C(=O)N(CC(O)CN(CCC)CCC)C(=O)C2(C)C)C(C)(C)C1=O (stereo not given) do in these assays?
IL1B secr inh: -65*; USP2a inh: 3%; ATXN2 expr inh: -36%; USP1 inh: -2%; ATXN viability: inconclusive

Results for CCCCCN=C(N)N/N=C/c1c[nH]c2ccc(OC)cc12 ?
IL1B secr inh: 0; ATXN2 expr inh: 5.6µM*!; USP1 inh: -12%; ATXN viability: 18µM*
